The record followed here is ChEMBL document CHEMBL1157539, “Thousands of chemical starting points for antimalarial lead identification” (Nature, 2010).

Common to all, as to format: functional
The test system of experiment [1] is Plasmodium falciparum. In words: GSK_TCMDC: Inhibition of Plasmodium falciparum 3D7 in whole red blood cells, using parasite LDH activity as an index of growth. Test compounds present at 2uM.
The subject of experiment [2] is Plasmodium falciparum. In words: GSK_TCMDC: Inhibition of Plasmodium falciparum Dd2 in whole red blood cells, using parasite LDH activity as an index of growth. Test compounds present at 2uM.
The test system of the next experiment is HepG2. In words: GSK_TCMDC: Percent inhibition of human HepG2 cell line. Test compounds present at 10uM.

For the compound `CN(C)c1cc2c(Nc3ccc4nc(Cc5ccccc5)[nH]c4c3)ncnc2cn1` [GW301888X], the Inhibition (usually the relative decrease from the control value, in per cent) in the experiment with Plasmodium falciparum [1] stood at 85%; in the experiment on Plasmodium falciparum [2], 29%; with HepG2, 11%.

For `CCCCC(=O)Nc1nonc1-c1ccc(OCC)c(OCC)c1`, the values for the Inhibition with Plasmodium falciparum [1], in the experiment on Plasmodium falciparum [2] and in the experiment with HepG2 were 100%, 95% and 9%, respectively.

With `O=C(Nc1ccc(C(F)(F)F)cc1)NC1CCN(c2ccnc3cc(Cl)ccc23)C1.O=C(O)C(F)(F)F` (stereo not drawn), the Inhibition with Plasmodium falciparum [1] was 100%; in the experiment with Plasmodium falciparum [2], 99%; with HepG2, 20%.

Turning to `CC(C)[C@H]1CC[C@H](C)C[C@@H]1OC(=O)N[C@@H](Cc1ccc(O)cc1)C(=O)NC1CCN(Cc2ccc(OCCCN(C)C)cc2)C1` (stereo partly drawn), the Inhibition in the experiment with Plasmodium falciparum [1] came to 99%; in the experiment on Plasmodium falciparum [2] it was 64%; in the experiment with HepG2, 27%.

Take `CC(C)c1ccc(NC(=O)N2CCc3ccc(OCCN(C(C)C)C(C)C)cc32)c(Br)c1.O=C(O)C(F)(F)F`: the Inhibition in the experiment on Plasmodium falciparum [1] came out at 86%; in the experiment with Plasmodium falciparum [2], 5%; with HepG2 it was 6%.

As to `CN(C)Cc1ccc(-c2ccc3c(Nc4ccc(Oc5ccccn5)cc4)ccnc3c2)o1`, the Inhibition is recorded as 100% with Plasmodium falciparum [1], 100% in the experiment with Plasmodium falciparum [2] and 18% in the experiment on HepG2.

Turning to `Cc1cc(C)cc(OCC(O)CN(CCN2CCOCC2)C(=O)Nc2ccc(Br)cc2)c1.O=C(O)C(F)(F)F` (stereo not drawn), the Inhibition in the experiment with Plasmodium falciparum [1] is 85%; in the experiment on Plasmodium falciparum [2], 19%; in the experiment on HepG2, 7%.

With `COc1ccc(C2C(C(=O)OC3CCCCC3)=C(C)NC3=C2C(=O)CCC3)cc1Br` (stereo not drawn), the figures for the Inhibition in the experiment on Plasmodium falciparum [1], with Plasmodium falciparum [2] and in the experiment with HepG2 were 95%, 94% and 7%, respectively.

As to `CNC(=O)c1ccccc1Nc1nc(Nc2ccc(N3CCN(C)CC3)nc2)ncc1C.Cl`, the figures for the Inhibition in the experiment on Plasmodium falciparum [1], in the experiment with Plasmodium falciparum [2] and in the experiment with HepG2 were 92%, 50% and 75%, respectively.

Turning to `CC(C)Nc1nc(NCCc2c[nH]cn2)nc(NCc2cccc3ccccc23)n1`, the figures for the Inhibition with Plasmodium falciparum [1], in the experiment with Plasmodium falciparum [2] and in the experiment with HepG2 were 90%, 0% and 4%, respectively.

Turning to `COc1ccc(C2CCN(CCCCNC(=O)c3ccc(NC(=O)c4ccc(Cl)cc4)cc3)CC2)c(OC)c1.Cl`, the Inhibition with Plasmodium falciparum [1] turned out to be 100%; with Plasmodium falciparum [2], 95%; in the experiment on HepG2, 32%.

For `O=C(c1ccco1)N1CCN(c2nc(-c3ccc(Cl)cc3)nc3ccccc23)CC1`, the Inhibition in the experiment with Plasmodium falciparum [1] is listed as 96%; with Plasmodium falciparum [2] it was 91%; with HepG2 it was 13%.

Consider `Cc1c(CNCCCNc2cc(=O)c3ccccc3[nH]2)sc(C(F)F)c1Br.Cl`, for which the Inhibition was determined as 98% with Plasmodium falciparum [1], 29% in the experiment on Plasmodium falciparum [2] and 0% with HepG2.

Consider `COc1cccc(C2CCN(CCN3CCC(CNC(=O)c4ccc(-c5ccc(C(F)(F)F)cc5)cc4)CC3)CC2)c1`, for which the Inhibition in the experiment with Plasmodium falciparum [1] worked out at 100%; in the experiment on Plasmodium falciparum [2] it was 42%; in the experiment on HepG2, 41%.

`COc1cc2nc(N3CCC(CNC(=O)c4ccc(-c5ccc(C(=O)N(C)C)cc5OCCO)cc4)CC3)nc(N)c2cc1OC`: the Inhibition is reported as 100% with Plasmodium falciparum [1], 8% in the experiment with Plasmodium falciparum [2] and 0% in the experiment on HepG2.

As for `CC(O)C(C)(CO)NCc1ccc2c3c(cccc13)-c1ccccc1-2.Cl` (stereo not drawn), the Inhibition in the experiment with Plasmodium falciparum [1] came out at 95%; in the experiment with Plasmodium falciparum [2] it was 85%; with HepG2, 81%.

Turning to `COc1ccc2nccc(CCN3CC(O)C(CNCc4ccc5c(n4)NC(=O)CS5)C3)c2n1.Cl` (stereo not drawn), the Inhibition was 86% in the experiment with Plasmodium falciparum [1], 26% with Plasmodium falciparum [2] and 4% in the experiment on HepG2.

As for `CCOc1ccc2c(c1)OC(c1ccccc1)(C(F)(F)F)NC2=O` (stereo not drawn), the Inhibition in the experiment with Plasmodium falciparum [1] is listed as 100%; with Plasmodium falciparum [2], 98%; with HepG2, 0%.

For `Cc1nn(-c2ccccc2)c2nc(-c3ccccc3)cc(C(=O)N3CCOCC3)c12`, the Inhibition worked out at 93% in the experiment on Plasmodium falciparum [1], 67% in the experiment with Plasmodium falciparum [2] and 6% in the experiment with HepG2.

With `Cc1cc2[nH]c(-c3ccc(C(=O)NCCCN4CCN(c5cccc(Cl)c5)CC4)cc3F)nc2cc1Cl`, the results for the Inhibition in the experiment with Plasmodium falciparum [1], in the experiment with Plasmodium falciparum [2] and in the experiment on HepG2 were 99%, 79% and 0%, respectively.

As for `Cc1cccc2nc(-c3cccc(-c4ccc(NC(=O)C(C)CN5CCN(C)CC5)cc4)c3)[nH]c12` (stereo not drawn), the Inhibition is given as 99% with Plasmodium falciparum [1], 100% with Plasmodium falciparum [2] and 7% with HepG2.

Take `O=C(/C=C/c1ccc(Cl)c(Cl)c1)NCCCCCN1CCC(NC(=O)Nc2ccc(Cl)c(Cl)c2)CC1`: the Inhibition was determined as 100% in the experiment with Plasmodium falciparum [1], 1% with Plasmodium falciparum [2] and 23% in the experiment with HepG2.

Turning to `O=C(NCCCc1ccccc1)c1ccc(O)c(-c2cc(Cl)cc(Cl)c2)c1`, the Inhibition was found to be 99% with Plasmodium falciparum [1], 98% with Plasmodium falciparum [2] and 0% in the experiment with HepG2.

For `CCCCCCc1c(C)nc2cc(OC)ccc2c1O`, the Inhibition with Plasmodium falciparum [1] was determined as 97%; with Plasmodium falciparum [2] it was 97%; with HepG2, 10%.

As for `O=C(Nc1ccc(Cn2ncc(N3CCCNCC3)c(Cl)c2=O)cc1)Nc1cccc(SC(F)(F)F)c1.O=C(O)C(F)(F)F`, the Inhibition in the experiment with Plasmodium falciparum [1] came out at 92%; in the experiment on Plasmodium falciparum [2], 33%; in the experiment on HepG2, 12%.

In the case of `CN1CCC(N(C)C(=O)C=Cc2cn(-c3ccccc3)nc2-c2cc3ccccc3o2)CC1.Cl`, the Inhibition was determined as 92% with Plasmodium falciparum [1], 5% in the experiment with Plasmodium falciparum [2] and 38% in the experiment on HepG2.

In the case of `C#CCCC(=O)Nc1cccc(-c2cccc(-c3nc4cc(C(F)(F)F)ccc4[nH]3)c2)c1`, the Inhibition with Plasmodium falciparum [1] was determined as 90%; in the experiment on Plasmodium falciparum [2] it was 45%; in the experiment with HepG2, 14%.

Consider `COCCNC(=O)C1CCN(C(c2ccc(Cl)cc2)c2ccc(Cl)cc2)CC1`, for which the Inhibition in the experiment with Plasmodium falciparum [1] is recorded as 86%; in the experiment with Plasmodium falciparum [2], 73%; with HepG2, 3%.

As for `C=CCn1c(=N)n(CC(O)c2ccc(Cl)c(Cl)c2)c2ccccc21.Cl` (stereo not drawn), the results for the Inhibition with Plasmodium falciparum [1], with Plasmodium falciparum [2] and with HepG2 were 91%, 80% and 15%, respectively.

For the compound `Cc1ccc(C(=O)NC2CCN(CCNC(=O)Nc3cc(C)nc4ccccc34)CC2)cc1`, the Inhibition with Plasmodium falciparum [1] was determined as 98%; in the experiment on Plasmodium falciparum [2] it was 76%; with HepG2, 0%.

`NC(=O)C1CCN(Cc2ccc(-c3cccc(-c4nc5cc(F)ccc5[nH]4)c3)cc2)CC1.O=C(O)C(F)(F)F`: the figures for the Inhibition in the experiment on Plasmodium falciparum [1], with Plasmodium falciparum [2] and in the experiment on HepG2 were 90%, 3% and 10%, respectively.
